The campaign covered roughly 310,000 compounds. About 14,000 (4.5%) showed an effect of 50% or more. The effect is printed as a negative number. The sample as a whole holds a higher share of strong results than the screen did.
biological target: human ether-à-go-go-related gene (hERG) potassium channel (human, UniProt Q12809); experiment: primary screen, population patch clamp on CHO cells stably expressing hERG; higher = less effect of the substance
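Further: peak tail current of the secondary pulse compared with the same well before compound.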

human ether-à-go-go-related gene (hERG) potassium channel, sequence (Q12809 whole entry, looked up): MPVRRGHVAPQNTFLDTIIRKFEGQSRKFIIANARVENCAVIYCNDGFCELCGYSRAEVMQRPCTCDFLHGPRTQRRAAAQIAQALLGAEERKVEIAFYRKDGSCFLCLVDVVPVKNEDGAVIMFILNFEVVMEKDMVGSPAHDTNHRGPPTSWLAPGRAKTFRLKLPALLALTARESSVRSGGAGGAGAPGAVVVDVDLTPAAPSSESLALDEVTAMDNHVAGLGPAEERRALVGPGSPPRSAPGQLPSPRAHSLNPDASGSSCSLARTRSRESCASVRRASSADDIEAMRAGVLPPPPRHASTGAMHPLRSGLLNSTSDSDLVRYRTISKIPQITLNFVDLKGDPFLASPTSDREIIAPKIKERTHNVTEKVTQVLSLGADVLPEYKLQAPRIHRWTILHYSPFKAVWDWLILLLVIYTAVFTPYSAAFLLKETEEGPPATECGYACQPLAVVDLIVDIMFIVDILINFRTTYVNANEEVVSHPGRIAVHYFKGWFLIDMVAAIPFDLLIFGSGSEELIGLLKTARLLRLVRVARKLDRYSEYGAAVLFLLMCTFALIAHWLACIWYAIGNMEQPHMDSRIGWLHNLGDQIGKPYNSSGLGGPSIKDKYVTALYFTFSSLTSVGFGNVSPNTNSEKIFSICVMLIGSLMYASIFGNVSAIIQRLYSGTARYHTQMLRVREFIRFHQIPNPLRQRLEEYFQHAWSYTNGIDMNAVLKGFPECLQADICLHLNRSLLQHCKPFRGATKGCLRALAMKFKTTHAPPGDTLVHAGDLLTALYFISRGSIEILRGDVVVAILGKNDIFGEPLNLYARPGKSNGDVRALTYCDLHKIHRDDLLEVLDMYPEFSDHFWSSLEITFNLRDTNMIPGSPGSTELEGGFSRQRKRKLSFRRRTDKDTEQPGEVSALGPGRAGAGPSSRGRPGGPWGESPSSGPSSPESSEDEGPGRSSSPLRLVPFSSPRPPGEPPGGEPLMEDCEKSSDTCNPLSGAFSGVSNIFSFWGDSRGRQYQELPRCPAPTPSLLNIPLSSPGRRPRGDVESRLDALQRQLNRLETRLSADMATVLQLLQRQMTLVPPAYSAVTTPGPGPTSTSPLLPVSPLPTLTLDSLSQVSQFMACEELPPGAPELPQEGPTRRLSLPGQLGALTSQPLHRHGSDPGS

Compound | hERG current change (%, negative = inhibition) at 10uM
CCNC(=O)CN(c1ccc(C)cc1)S(=O)(=O)c1ccccc1 | 7.75%
O=C(/N=C1\NC(=O)C(F)(C(F)(F)F)S1)NC1CCCCC1 (centres unmarked) | 13%
COc1ccc2c(c1)CCc1c(C(=O)Nc3cc(C)n(Cc4ccc(Cl)cc4)n3)noc1-2 | -30.5%
C=CCn1c(SCC(N)=O)nnc1-c1ccccc1O | 0.103%
O=C(CN1CCc2ccccc2C1)NCC(=O)Nc1ccc(F)cc1 | 13.5%
Cc1ccc(S(=O)(=O)/N=C2\C=C(Nc3cccc(C(=O)O)c3)C(=O)c3ccccc32)c(C)c1 | 27.9%
O=S(=O)(N/N=C/c1ccc(N2CCOCC2)cc1)c1ccc(Br)cc1 | 15.1%
O=C(/C=C/c1ccccc1)N1CCN(C(=O)c2ccco2)CC1 | -28.6%
O=C(NCc1ccc(N2CCCC2=O)cc1)c1cccc(Cl)c1 | 1.27%
O=C(NNC(=O)c1cccnc1)NC12CC3CC(CC(C3)C1)C2 | -2.41%
CCOC(=O)C1CCCN(Cc2ccccc2C)C1 (centres unmarked) | -15.1%
CN1C(C(=O)NCc2ccccc2)CC2Cn3c(nc4cc(Cl)c(Cl)cc43)C21 (centres unmarked) | -65.6%
CC[C@@H]1C(=O)OC[C@@H]1CC1=CN=C[NH+]1C.O=[N+]([O-])[O-] | 15.7%
Cn1nc(C(=O)OCC(=O)NCCc2ccccc2)c2ccccc2c1=O | 2.9%
Cc1cccc(C)c1OCCNC(=O)OCc1ccccc1 | -6.74%
Cc1ncccc1C(=O)N1CCCC(C(=O)c2ccc3c4c(cccc24)CC3)C1 (centres unmarked) | -13.2%
COC(=O)C1=C(C)C(c2ccc(OC)cc2OC)NC(=O)N1 (centres unmarked) | 13.1%
N/C(=N\OC(=O)c1ccc(OCC(F)(F)F)nc1)c1ccc(Cl)cc1 | 19.5%
CC(C)[C@H](Nc1ccc(C(F)(F)F)cc1[N+](=O)[O-])C(=O)O.[Cl-] | 20%
Cl.OC(CN1CCCCCC1)CN(c1ccccc1)c1ccccc1 (centres unmarked) | -71.8%
CCOC(=O)C(C)NC(=O)c1cn(-c2ccc(OC)cc2)c(=O)c2ccccc12 (centres unmarked) | 5.7%
O=C(OCn1nnc2ccccc2c1=O)C1CCCCC1 | 5.57%

Compound | hERG current change (%, negative = inhibition) at 10uM
CC[n+]1c(/C=C(\C)SC)sc2ccccc21.COS(=O)(=O)[O-] | 3.25%
O=C1O/C(=C\c2ccccc2)c2ccccc21 | -57.8%
Cc1ccccc1CN1C[C@@H]2C[C@@H](c3cn(C)nc3-c3ccccc3)N3CCC[C@@]23C1=O | 3.15%
COc1cccc(OC)c1C(=O)Nc1ccc(N2CCCC2)cc1 | 7.52%
O=S(=O)(c1ccccc1)c1cnn(-c2ccccc2)c1-c1ccc(F)cc1 | -0.19%
COc1cccc(-c2cc(CC3(O)CCN(CCCc4ccccc4)CC3)on2)c1 | -89.1%
CN1CCN(c2oc(-c3ccccc3F)nc2S(=O)(=O)c2ccc(Cl)cc2)CC1 | -57.6%
CC(C)N1CCc2c(sc(NC(=O)c3nc4ccccc4s3)c2C(N)=O)C1.Cl | -45.1%
O=C(COC(=O)c1cccc(F)c1)NC1CC1 | 41.8%
CSc1ccc(CNC(=O)C2CCC(=O)N(CCc3cccc(F)c3)C2)cc1 (centres unmarked) | -77.1%
NC(=O)C1CCN(c2oc(-c3ccc(F)cc3)nc2S(=O)(=O)c2ccccc2)CC1 | -17.4%
COc1cc(CN(C)Cc2cccc3ccccc23)cc([N+](=O)[O-])c1O | 11.9%
CN(CC(O)COc1ccc(OCC(O)CN(C)C2CCCCC2)cc1)C1CCCCC1 (centres unmarked) | 8.06%
Cc1cc(NC(=O)c2ccc(Br)o2)ccc1NC(=O)c1ccco1 | -58.2%
CC(=O)C1=C(c2ccccc2)NC(=O)NC1c1ccc(O)c(Cl)c1 (centres unmarked) | 17.6%
Cc1ccc(OCCNC(=O)CCNS(=O)(=O)c2ccc(Br)cc2)cc1 | 15.7%
CC(C(=O)OCC(=O)c1ccc(F)cc1)N1C(=O)C2C3C=CC(C3)C2C1=O (centres unmarked) | -15.4%
Cc1cc(C)n(-c2ccc(C(=O)N3CCc4ccccc43)cc2)n1 | -3.89%
Cc1c(CCOC(=O)c2ccc([N+](=O)[O-])cc2)sc[n+]1CC(=O)c1ccccc1.[Br-] | -63.7%
Cc1ccc(C(=O)N2CCC(C(=O)Nc3cccc([N+](=O)[O-])c3)CC2)cc1 | -80.1%
CN(C(=O)c1cccnc1)c1nnc(-c2cccnc2)s1 | 14.4%
CCn1c(COc2ccc(=O)n(-c3ccccc3)n2)nnc1SCc1ccc(C)cc1 | -59.9%

Compound | hERG current change (%, negative = inhibition) at 10uM
COc1ccc(CNc2ncc(-c3ccc(F)cc3)n2C)cc1OC.O=C(O)C(=O)O | -65.2%
O=[N+]([O-])c1ccc(-n2nnnc2-c2ccccc2)c([N+](=O)[O-])c1 | 6.9%
CCOCCCNCc1cc(Cl)ccc1OCC.Cl | -11.8%
CCCc1cc(=O)oc2cc(C)cc(OC(C)C(=O)NCc3ccccn3)c12 (centres unmarked) | -8.3%
Cc1cc(C)n(-c2ccc(NC(=O)C3CCN(Cc4ccccn4)CC3)cc2)n1 | -14.5%
COc1ccc(NC(=O)NNC(=O)C(C)Oc2ccc3ccccc3c2)cc1 (centres unmarked) | 8.34%
CC(C)(C)c1ccc(OCC(=O)Nc2cccc(S(=O)(=O)NC3=NCCCCC3)c2)cc1 | -18.9%
Cc1oc(-c2ccc(Cl)cc2)nc1CN1CCCC(C(=O)N2CCN(C(=O)c3ccco3)CC2)C1 (centres unmarked) | -89.5%
CCN(c1ccccc1)S(=O)(=O)c1cc(C(=O)OC(C)C(=O)Nc2ccc3c(c2)OCCO3)ccc1C (centres unmarked) | 14.1%
O=C(c1cc2ncc(CCCl)cn2n1)N1CCCCCC1 | 8.53%
CC1Cc2ccccc2N1C(=O)CSc1nnc2c(n1)[nH]c1ccc(F)cc12 (centres unmarked) | 12.6%
Cc1nn(C)cc1CN1CCCC(C(=O)c2ccc(-c3ccccc3)c(F)c2)C1 (centres unmarked) | -15.3%
CN1CCC(C(=O)N2CCCC(C(=O)c3ccc4c5c(cccc35)CC4)C2)CC1 (centres unmarked) | -61.1%
O=C(c1ccc(C(F)(F)F)cc1)C1CCCN(C(=O)CN2CCCC2=O)C1 (centres unmarked) | 0.525%
Cc1cccn2c(=O)c3cc(C(=O)NCC4CCCO4)c(=N)n(C4CCCC4)c3nc12 (centres unmarked) | -74.8%
CC1(C)Cc2cccc(OCC(O)CNCc3ccccn3)c2O1.Cl (centres unmarked) | -25.1%
CCN(CC)CCCn1c2c(c(SCC(=O)Nc3cccc(C(C)=O)c3)nc1=O)CCC2 | -59.4%
Cc1ccc(NC(=O)COC(=O)Cc2cccs2)cc1S(=O)(=O)N1CCOCC1 | -23.5%
CCc1nnc(NC(=O)CSc2nnc(CSc3nc(C)cc(C)n3)o2)s1 | 3.21%
Cc1c(CN(C)C)c2c(n1Cc1ccccc1)C(=O)c1ccc(Br)cc1-2.Cl | -74.5%
CCOc1cccc2sc(N(CCN(C)C)C(=O)CCS(=O)(=O)c3ccccc3)nc12.Cl | -23.5%
Cc1ccc(NC(=O)c2ccc(OCC3CCCO3)cc2)c(C)c1 (centres unmarked) | -9.65%

Compound | hERG current change (%, negative = inhibition) at 10uM
O=C(NCc1ccncc1)c1cccc(F)c1 | 0.361%
C(#CCN1CCOCC1)COCC#Cc1ccccc1.Cl | -2.16%
CCCCNC(=S)N(C)/N=C/c1ccc(F)cc1 | -8.72%
O=C(c1ccco1)c1cn[nH]c1-c1ccc(Cl)cc1O | -8.52%
O=[N+]([O-])c1cccc(-c2nc3ccc([N+](=O)[O-])cc3[nH]2)c1 | 8.34%
COc1cc(NC(=O)c2ccc(COCC(F)(F)F)o2)cc(OC)c1OC | -16.8%
Cn1cc(C=C2C(=O)OC3(CCCCC3)OC2=O)c2ccccc21 | 9.19%
Cc1ccc(-c2csc3ncnc(N4CCN(C)CC4)c23)cc1C | -18.7%
COc1cccc(NC(=O)NCc2ccc(F)cc2)c1 | -5.73%
CCCNC(=S)Nc1ccc(Br)cc1 | 11.8%
COC(=O)CCC(=O)OC1(C)C(=O)C=C2C=C(C3CC3)N(CCCCO)C=C2C1=O (centres unmarked) | 4.26%
Cc1ccc(CC(=O)Nc2cc(C)ccn2)cc1 | 11.2%
CNC(=O)c1cc2cc(OC)ccc2oc1=N | 10.4%
CCCCN(CCCC)/C(N)=N/c1nc(C)cc(C)n1 | -80.2%
CCCCn1c(CN2CCN(C(=O)OCC)CC2)nc2c1c(=O)n(C)c(=O)n2C | -18.1%
N/C(=N\OC(=O)c1ccccc1Cl)c1ccccc1 | -16.2%
Cc1cccc(NC(=O)C2(C)CC3c4ccccc4C2c2ccccc23)c1 (centres unmarked) | 9.5%
CCn1nc(C)c(CN2CCN(Cc3ccc(OC)c(C)c3C)C(CCO)C2)c1C (centres unmarked) | -45.8%
CC(C)CC(=O)N1CCC(N2CCN(c3ccccc3)CC2)CC1 | -12%
COc1ccc(CCNC(=O)CSc2nc(N)cc(=O)[nH]2)cc1OC | 29.6%
